Assay results taken from the supplement of paper PMC11732987, “Enantioselective OTUD7B fragment discovery through chemoproteomics screening and high-throughput optimisation” (Communications Chemistry, 2025).

Assays:
Test in all cases: log2 ratio of Biotin-Ahx-Ub-VS probe labelling (fragment/DMSO); higher = less target engagement (more negative = stronger competition), active = hit call of the paper (q ≤ 0.05, log2 ratio ≤ -1)
Settings in all cases: compound concentration: 200 uM; treatment time: 3 h
USP42 = target: T1, USP42 (UniProt Q9H9J4)
T1 sequence (whole entry): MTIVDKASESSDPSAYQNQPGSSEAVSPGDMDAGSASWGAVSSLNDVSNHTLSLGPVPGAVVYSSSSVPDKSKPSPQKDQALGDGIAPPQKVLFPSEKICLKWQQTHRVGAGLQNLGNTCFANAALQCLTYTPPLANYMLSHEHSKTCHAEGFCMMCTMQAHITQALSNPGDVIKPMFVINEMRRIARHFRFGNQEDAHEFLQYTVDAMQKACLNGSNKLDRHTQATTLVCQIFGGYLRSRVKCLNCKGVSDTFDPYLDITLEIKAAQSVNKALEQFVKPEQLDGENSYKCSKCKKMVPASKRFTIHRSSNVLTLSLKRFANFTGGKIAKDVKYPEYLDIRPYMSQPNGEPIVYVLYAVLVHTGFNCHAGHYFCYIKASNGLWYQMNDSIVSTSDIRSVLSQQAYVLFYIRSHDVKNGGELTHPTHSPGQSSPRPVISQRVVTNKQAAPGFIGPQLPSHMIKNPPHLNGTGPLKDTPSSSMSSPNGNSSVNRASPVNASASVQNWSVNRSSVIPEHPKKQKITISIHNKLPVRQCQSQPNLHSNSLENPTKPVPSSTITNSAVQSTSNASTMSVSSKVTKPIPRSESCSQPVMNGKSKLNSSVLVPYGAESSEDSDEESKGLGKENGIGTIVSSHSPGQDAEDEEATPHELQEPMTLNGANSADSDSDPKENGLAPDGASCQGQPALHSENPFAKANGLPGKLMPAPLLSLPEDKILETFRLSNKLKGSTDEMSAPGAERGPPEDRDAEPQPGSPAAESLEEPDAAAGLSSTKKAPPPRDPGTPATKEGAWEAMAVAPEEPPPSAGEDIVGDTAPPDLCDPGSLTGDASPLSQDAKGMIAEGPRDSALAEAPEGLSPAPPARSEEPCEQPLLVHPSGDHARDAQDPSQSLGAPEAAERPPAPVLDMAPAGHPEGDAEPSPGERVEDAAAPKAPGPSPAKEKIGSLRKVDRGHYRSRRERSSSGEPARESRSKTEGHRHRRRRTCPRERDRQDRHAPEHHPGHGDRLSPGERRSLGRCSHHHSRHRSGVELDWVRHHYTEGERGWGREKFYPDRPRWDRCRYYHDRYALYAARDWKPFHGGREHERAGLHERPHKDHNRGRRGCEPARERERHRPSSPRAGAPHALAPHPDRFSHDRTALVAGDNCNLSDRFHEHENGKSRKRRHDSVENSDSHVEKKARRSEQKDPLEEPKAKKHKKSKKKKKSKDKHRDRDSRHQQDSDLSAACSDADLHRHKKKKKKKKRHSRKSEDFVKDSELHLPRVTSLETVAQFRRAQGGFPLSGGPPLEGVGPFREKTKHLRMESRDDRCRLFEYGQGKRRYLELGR
Procedure, shortened: (§1)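 HEK293T lysate (495 µg per sample, in Tris/CHAPS/IGEPAL buffer with protease inhibitors) was exposed in triplicate for 3 h to fragment at 200 µM or to vehicle, then to Biotin-Ahx-Ub-VS at 0.5 µM final for 1 h. Labelled DUBs were enriched on NeutrAvidin, digested with LysC and trypsin, and analysed by diaPASEF LC-MS/MS. Spectronaut label-free quantities were normalised to the global median, and values are average log2 ratios of fragment over vehicle from an unpaired t-test. Only proteins with ≥2 unique peptides were used.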

USP46 = USP46 (UniProt P62068)
Chain of USP46 (P62068 whole entry): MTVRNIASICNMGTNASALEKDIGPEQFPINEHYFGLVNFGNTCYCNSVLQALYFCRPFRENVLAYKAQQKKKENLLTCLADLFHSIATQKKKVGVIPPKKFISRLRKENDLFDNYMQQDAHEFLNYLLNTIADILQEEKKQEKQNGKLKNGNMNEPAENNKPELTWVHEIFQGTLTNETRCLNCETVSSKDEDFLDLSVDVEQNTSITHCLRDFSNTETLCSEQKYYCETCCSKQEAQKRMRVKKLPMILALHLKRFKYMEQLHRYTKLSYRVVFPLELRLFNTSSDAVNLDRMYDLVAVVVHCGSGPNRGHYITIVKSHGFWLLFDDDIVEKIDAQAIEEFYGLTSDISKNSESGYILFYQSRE
Procedure, shortened: as §1

USP47 = target: T2, USP47 (UniProt Q96K76)
T2 sequence (whole entry): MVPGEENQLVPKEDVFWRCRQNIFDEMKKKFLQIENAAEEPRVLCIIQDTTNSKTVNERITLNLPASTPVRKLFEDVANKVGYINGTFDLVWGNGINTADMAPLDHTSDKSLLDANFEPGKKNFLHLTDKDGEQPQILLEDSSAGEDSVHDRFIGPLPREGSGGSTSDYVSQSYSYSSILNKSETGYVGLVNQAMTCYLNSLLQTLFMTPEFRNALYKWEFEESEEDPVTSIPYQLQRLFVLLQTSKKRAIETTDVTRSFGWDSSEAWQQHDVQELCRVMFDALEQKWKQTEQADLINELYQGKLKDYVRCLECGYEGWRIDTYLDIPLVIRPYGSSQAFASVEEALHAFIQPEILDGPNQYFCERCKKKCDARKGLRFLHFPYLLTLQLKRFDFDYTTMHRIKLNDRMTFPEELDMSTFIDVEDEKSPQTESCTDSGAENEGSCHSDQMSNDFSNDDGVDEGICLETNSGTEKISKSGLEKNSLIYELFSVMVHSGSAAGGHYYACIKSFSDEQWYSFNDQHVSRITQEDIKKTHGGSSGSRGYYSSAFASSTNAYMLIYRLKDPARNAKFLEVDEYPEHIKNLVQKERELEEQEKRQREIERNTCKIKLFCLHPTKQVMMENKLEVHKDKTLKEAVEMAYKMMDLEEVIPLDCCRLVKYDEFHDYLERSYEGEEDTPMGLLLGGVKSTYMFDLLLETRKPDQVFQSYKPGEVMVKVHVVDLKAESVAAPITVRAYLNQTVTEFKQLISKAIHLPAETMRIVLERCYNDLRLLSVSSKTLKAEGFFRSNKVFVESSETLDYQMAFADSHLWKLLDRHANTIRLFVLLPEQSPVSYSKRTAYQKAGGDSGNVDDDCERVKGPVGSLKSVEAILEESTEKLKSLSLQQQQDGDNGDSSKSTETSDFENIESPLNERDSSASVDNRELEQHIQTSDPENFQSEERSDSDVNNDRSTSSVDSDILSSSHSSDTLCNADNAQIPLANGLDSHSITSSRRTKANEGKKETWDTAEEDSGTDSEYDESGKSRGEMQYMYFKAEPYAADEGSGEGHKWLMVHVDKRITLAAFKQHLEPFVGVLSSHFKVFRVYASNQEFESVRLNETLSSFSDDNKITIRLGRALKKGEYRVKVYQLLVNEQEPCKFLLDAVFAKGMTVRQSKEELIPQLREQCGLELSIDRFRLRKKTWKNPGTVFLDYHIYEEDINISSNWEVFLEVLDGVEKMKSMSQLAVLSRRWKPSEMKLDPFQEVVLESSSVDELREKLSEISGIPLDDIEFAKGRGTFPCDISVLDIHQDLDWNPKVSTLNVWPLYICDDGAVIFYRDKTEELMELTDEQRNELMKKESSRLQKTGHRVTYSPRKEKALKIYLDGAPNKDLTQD
Procedure, shortened: as §1

USP48 = target: T3, USP48 (UniProt Q86UV5)
T3 sequence (whole entry): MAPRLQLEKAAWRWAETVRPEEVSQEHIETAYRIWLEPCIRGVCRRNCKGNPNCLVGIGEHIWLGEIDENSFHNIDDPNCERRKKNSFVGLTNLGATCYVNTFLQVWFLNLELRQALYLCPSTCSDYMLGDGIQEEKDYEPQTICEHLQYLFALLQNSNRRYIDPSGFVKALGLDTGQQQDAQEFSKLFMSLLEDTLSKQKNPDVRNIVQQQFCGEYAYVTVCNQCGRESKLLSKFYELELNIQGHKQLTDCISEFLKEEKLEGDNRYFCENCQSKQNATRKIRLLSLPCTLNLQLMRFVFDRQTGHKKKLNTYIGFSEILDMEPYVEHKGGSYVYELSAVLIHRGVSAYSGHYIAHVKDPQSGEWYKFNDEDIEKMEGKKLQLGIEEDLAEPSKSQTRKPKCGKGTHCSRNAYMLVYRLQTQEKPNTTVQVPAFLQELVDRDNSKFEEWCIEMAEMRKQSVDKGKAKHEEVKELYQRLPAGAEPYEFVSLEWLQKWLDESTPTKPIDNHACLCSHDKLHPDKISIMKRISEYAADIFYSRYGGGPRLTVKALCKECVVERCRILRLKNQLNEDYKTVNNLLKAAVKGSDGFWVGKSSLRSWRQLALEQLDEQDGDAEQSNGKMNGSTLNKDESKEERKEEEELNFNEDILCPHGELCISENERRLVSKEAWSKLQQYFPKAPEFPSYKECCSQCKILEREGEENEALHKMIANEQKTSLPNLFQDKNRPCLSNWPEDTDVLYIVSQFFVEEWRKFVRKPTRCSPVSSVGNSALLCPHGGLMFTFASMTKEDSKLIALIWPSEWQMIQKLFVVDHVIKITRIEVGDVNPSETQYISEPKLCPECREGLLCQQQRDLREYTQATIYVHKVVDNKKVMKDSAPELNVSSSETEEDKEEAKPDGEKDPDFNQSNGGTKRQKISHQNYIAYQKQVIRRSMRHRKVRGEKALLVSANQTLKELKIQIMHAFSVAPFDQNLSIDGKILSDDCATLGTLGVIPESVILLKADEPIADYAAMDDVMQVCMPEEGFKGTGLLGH
Procedure, shortened: as §1

USP5 = target: T4, USP5 (UniProt P45974)
T4 sequence (whole entry): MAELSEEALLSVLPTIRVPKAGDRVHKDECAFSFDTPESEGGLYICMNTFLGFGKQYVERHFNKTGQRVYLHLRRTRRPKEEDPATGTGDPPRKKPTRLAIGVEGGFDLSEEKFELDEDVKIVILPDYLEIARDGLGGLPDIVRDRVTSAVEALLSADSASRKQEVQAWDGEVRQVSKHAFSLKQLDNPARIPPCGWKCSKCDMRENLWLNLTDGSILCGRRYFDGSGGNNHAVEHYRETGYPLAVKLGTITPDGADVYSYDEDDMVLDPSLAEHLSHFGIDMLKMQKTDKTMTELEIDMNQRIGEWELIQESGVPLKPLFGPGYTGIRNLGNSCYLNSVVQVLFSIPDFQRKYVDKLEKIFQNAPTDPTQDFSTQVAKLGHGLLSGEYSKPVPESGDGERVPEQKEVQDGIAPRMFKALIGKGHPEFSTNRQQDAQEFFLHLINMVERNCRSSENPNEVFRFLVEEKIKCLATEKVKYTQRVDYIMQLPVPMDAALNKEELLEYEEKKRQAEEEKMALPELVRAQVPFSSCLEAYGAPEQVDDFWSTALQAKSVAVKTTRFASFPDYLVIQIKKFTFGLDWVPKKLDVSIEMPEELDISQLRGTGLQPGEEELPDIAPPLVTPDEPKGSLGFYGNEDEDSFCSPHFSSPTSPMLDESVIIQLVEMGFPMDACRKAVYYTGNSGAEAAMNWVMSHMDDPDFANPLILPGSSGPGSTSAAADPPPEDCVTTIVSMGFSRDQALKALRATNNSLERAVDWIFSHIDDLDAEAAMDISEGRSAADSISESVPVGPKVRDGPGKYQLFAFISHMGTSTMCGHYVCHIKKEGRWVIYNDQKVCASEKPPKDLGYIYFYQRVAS
Procedure, shortened: as §1

USP54 = USP54 (UniProt Q70EL1)
Chain of USP54 (Q70EL1 whole entry): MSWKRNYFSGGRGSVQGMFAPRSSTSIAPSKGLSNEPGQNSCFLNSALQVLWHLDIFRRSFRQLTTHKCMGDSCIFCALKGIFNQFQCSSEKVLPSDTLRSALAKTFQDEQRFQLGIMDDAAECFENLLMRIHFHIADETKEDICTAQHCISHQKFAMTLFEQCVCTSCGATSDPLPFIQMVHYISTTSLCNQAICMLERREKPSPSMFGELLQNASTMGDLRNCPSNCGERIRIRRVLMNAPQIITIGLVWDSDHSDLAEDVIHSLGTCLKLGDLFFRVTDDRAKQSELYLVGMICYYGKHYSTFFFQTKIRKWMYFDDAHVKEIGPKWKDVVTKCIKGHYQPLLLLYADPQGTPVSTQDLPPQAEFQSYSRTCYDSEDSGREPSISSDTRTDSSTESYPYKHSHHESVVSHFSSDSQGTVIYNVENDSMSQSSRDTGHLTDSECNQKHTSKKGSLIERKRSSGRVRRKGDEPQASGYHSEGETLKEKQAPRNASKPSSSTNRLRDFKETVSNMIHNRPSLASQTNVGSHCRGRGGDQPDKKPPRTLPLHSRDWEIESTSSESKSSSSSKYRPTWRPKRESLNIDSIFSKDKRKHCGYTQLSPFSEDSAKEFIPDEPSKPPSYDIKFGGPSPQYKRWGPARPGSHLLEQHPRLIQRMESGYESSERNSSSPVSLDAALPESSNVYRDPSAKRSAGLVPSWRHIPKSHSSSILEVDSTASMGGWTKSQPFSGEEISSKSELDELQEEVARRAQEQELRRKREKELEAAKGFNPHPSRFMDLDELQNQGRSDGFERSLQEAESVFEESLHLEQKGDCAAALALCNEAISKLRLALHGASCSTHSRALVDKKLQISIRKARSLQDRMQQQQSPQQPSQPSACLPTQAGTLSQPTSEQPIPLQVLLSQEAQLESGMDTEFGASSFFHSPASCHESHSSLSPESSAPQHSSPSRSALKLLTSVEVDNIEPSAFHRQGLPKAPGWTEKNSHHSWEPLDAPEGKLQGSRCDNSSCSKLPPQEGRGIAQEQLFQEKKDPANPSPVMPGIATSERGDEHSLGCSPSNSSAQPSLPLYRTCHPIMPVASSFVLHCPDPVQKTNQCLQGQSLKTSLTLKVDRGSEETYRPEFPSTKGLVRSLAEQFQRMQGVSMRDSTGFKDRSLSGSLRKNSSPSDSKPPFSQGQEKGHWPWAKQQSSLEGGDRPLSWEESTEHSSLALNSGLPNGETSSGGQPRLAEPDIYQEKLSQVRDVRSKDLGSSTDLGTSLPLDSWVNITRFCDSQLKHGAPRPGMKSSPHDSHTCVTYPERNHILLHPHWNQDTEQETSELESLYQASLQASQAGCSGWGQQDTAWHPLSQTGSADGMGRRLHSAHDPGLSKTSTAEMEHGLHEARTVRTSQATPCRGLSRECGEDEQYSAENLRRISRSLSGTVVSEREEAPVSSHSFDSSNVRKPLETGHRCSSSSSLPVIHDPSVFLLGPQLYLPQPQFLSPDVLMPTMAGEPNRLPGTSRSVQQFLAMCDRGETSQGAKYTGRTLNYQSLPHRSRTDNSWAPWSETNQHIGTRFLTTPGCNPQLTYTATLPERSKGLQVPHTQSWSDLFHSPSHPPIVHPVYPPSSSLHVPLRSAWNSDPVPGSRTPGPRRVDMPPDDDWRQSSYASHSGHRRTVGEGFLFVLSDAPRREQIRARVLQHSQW
Procedure, shortened: as §1

USP7 = USP7 (UniProt Q93009)
Chain of USP7 (Q93009 whole entry, looked up): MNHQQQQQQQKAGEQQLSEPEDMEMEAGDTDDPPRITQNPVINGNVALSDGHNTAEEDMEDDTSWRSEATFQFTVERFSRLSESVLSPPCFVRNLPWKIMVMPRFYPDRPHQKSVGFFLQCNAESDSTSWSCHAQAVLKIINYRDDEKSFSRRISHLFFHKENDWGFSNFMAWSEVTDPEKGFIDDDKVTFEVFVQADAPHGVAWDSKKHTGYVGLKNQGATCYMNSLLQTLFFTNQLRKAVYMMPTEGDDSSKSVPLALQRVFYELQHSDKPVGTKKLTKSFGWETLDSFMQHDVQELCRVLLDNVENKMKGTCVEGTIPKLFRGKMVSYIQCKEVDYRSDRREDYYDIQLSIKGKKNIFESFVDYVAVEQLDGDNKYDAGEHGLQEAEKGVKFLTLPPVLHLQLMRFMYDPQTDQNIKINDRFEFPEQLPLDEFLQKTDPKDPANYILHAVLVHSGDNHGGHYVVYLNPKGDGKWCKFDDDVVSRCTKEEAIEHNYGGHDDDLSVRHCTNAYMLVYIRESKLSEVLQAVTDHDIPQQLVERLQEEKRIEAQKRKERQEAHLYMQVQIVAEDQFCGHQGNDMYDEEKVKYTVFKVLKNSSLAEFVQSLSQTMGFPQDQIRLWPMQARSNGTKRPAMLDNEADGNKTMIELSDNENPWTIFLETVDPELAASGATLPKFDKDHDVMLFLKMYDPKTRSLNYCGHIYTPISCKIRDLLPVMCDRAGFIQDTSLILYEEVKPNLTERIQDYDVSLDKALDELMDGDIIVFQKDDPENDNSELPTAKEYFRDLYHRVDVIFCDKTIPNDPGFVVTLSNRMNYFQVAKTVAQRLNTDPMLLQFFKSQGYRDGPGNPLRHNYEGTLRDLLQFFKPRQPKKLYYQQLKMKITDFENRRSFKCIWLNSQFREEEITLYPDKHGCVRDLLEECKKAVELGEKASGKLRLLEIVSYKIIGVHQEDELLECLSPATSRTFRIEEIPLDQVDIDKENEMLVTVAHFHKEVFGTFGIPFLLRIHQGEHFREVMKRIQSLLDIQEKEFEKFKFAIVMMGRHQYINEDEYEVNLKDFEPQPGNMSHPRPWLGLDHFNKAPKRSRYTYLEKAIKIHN
Procedure, shortened: as §1

USP8 = target: T5, USP8 (UniProt P40818)
T5 sequence (whole entry): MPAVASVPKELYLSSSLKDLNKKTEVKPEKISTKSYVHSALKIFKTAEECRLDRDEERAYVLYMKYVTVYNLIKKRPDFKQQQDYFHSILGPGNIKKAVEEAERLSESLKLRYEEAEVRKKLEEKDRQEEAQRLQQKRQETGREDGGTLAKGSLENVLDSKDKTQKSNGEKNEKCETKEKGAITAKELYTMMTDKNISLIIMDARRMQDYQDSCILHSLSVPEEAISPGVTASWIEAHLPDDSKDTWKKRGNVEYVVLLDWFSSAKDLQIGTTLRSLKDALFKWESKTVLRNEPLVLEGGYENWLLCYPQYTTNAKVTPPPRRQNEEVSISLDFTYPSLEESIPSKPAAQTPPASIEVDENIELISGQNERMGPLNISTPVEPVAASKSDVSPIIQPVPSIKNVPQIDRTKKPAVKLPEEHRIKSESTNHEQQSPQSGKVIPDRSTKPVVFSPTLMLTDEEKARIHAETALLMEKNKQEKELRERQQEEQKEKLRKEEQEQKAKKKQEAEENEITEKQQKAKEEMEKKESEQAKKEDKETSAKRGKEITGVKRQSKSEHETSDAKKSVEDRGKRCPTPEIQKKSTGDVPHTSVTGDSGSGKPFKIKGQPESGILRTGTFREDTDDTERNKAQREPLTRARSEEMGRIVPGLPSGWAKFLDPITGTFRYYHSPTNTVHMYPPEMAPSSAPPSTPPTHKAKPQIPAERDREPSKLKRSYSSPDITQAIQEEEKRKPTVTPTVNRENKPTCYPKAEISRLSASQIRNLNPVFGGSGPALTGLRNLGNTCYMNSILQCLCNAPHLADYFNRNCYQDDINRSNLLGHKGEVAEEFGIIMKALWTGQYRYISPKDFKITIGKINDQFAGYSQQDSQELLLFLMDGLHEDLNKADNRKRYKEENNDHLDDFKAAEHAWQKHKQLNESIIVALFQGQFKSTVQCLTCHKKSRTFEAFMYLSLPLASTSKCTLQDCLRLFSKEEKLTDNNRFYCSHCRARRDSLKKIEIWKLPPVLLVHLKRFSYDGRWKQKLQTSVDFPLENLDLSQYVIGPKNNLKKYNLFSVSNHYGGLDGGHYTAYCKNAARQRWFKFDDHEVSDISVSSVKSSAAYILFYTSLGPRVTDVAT
Procedure, shortened: as §1

USP9X = USP9X (UniProt Q93008)
Procedure, shortened: as §1

UniProt O00487 = target: UniProt O00487
Chain of UniProt O00487 (O00487 whole entry): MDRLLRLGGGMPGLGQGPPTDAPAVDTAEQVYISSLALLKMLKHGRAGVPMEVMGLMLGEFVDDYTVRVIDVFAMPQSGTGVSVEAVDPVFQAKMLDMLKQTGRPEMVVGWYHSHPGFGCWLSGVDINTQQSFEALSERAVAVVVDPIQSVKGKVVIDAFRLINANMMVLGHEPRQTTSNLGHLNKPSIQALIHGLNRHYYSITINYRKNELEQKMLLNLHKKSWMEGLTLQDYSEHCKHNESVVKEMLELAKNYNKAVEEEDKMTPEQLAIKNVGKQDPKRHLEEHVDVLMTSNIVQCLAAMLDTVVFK
Procedure, shortened: as §1

Measured: log2 ratio of Biotin-Ahx-Ub-VS probe labelling

O=C(CN1CCN(C(=O)CCl)CC1)Nc1cccc(F)c1
inactive: USP42 -0.241 | USP46 -0.173 | USP47 -0.178 | USP48 -0.419 | USP5 0.215 | USP54 0.835 | USP7 -0.436 | USP8 -0.23 | USP9X -0.429 | UniProt O00487 0.0211
